For 16 compounds, Potency results are on record in PubChem BioAssay (NCATS).

Test [1] can be described thus: Quantitative High-Throughput drug screen in 47 multiple myeloma cell lines against the NCATS MIPE library collection: FR4_PLB cell viability assay (AID 1918924; also: nearly all actives have a fitted effect of over 35% in size). A digest of the protocol: (§1)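 Primary qHTS used for cherry-picking: cells at 500/well, library compounds for 48 h (37C, 5% CO2), luminescent ATP assay.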
The nature of test [2]: Quantitative High-Throughput drug screen in 47 multiple myeloma cell lines against the NCATS MIPE library collection: Delta47_JCRB cell viability assay (AID 1918925; also: nearly all actives have a fitted effect of over 45% in size). A digest of the protocol:
(§2)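 qHTS of the MIPE 4.0 collection: 500 myeloma cells/well, 48 h drug exposure at 37C in 5% CO2, then CellTiter-Glo for 5 min at room temperature before luminescence reading.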

A short description of test [3]: Quantitative High-Throughput drug screen in 47 multiple myeloma cell lines against the NCATS MIPE library collection: EJM_DSMZ cell viability assay (AID 1918926; also: nearly all actives have a fitted effect of over 30% in size). A digest of the protocol: as §2
A short description of test [4]: Quantitative High-Throughput drug screen in 47 multiple myeloma cell lines against the NCATS MIPE library collection: ARP1_JJKsccF8 cell viability assay (AID 1918928; also: nearly all actives have a fitted effect of over 40% in size). A digest of the protocol: (§3)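 Myeloma cells, 500 per well, were exposed to MIPE 4.0 drugs by pin transfer for 48 h at 37 °C, 5% CO2. Viability was read as ATP luminescence with CellTiter-Glo, normalised to DMSO-only (100%) and medium-only (0%) wells.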

Test [5] can be described thus: Quantitative High-Throughput drug screen in 47 multiple myeloma cell lines against the NCATS MIPE library collection: Karpas620_DSMZ cell viability assay (AID 1918959). Also: nearly all actives have a fitted effect of over 30% in size. A digest of the protocol: as §1
Test [6] in a line: Quantitative High-Throughput drug screen in 47 multiple myeloma cell lines against the NCATS MIPE library collection: Karpas417_ECACC cell viability assay (AID 1918961). As to conditions: Karpas417 myeloma viability, CellTiter-Glo ATP luminescence, 48 h; viability (% of DMSO): at 45.8 µM (top of the series). In short, it runs like this: (§4)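 We plated 500 myeloma cells per well, pinned in MIPE 4.0 compounds, and incubated for 48 hours at 37C. ATP was then quantified with CellTiter-Glo, with DMSO and media-only wells defining 100% and 0%.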
In general terms: ATP-based viability assays read luminescence as a measure of living cells.

The nature of test [7]: Quantitative High-Throughput drug screen in 47 multiple myeloma cell lines against the NCATS MIPE library collection: KHM11_PLB cell viability assay (AID 1918962). Also: nearly all actives have a fitted effect of over 35% in size. A digest of the protocol:
as §1

Test [8] in a line: Quantitative High-Throughput drug screen in 47 multiple myeloma cell lines against the NCATS MIPE library collection: JIM3_ECACC cell viability assay (AID 1918963; also: nearly all actives have a fitted effect of over 35% in size). In short, it runs like this:
as §1

A short description of test [9]: Quantitative High-Throughput drug screen in 47 multiple myeloma cell lines against the NCATS MIPE library collection: JIM1_ECACC cell viability assay (AID 1918964). A digest of the protocol: as §2
The nature of test [10]: Quantitative High-Throughput drug screen in 47 multiple myeloma cell lines against the NCATS MIPE library collection: INA6_PLB cell viability assay (AID 1918965; also: nearly all actives have a fitted effect of over 55% in size). A digest of the protocol: as §4
Test [11] is described as follows: Quantitative High-Throughput drug screen in 47 multiple myeloma cell lines against the NCATS MIPE library collection: ARD_JJKsccE7 cell viability assay (AID 1918929). In short, it runs like this:
as §2

A short description of test [12]: Quantitative High-Throughput drug screen in 47 multiple myeloma cell lines against the NCATS MIPE library collection: AMO1_DSMZ cell viability assay (AID 1918927; also: nearly all actives have a fitted effect of over 30% in size). A digest of the protocol:
as §2

Test [13] in a line: Quantitative High-Throughput drug screen in 47 multiple myeloma cell lines against the NCATS MIPE library collection: KMM1_JCRB cell viability assay (AID 1918960). Also: nearly all actives have a fitted effect of over 30% in size. A digest of the protocol:
as §3

Inconclusive results are not listed. Activity calls are given as the source filed them. Calls follow the shape of the dose curve; as a rule, active = well fitted curve in the direction sought with a large enough effect; inconclusive = small, poorly fitted or top-dose-only effect, or another doubt; inactive = no such curve, though single readings can be large; an effect the other way counts as inactive or inconclusive.
Potency is read from the fitted curve at half-maximal effect.

`C[C@@H]1O[C@@H](O[C@@H]2C=C3CC[C@@H]4[C@@H](CC[C@]5(C)[C@H](c6ccc(=O)oc6)CC[C@@]45O)[C@@]3(C)CC2)[C@H](O)[C@H](O)[C@H]1O`: the Potency in test [1] is 8.3 nM (active); in test [2], 26.4 nM (active); in test [3] it was 20.9 nM (active); in test [4], 20.9 nM (active); in [5], 20.9 nM (active); in test [6] it was 14.8 nM (active). Also, the Potency in [7] was 29.6 nM (active); in [8] it was 29.6 nM (active); in [9] it was 13.2 nM (active); in [10] it was 26.4 nM (active).

As to `CC=C(C)C(=O)N[C@@H](c1ccccc1)[C@@H](O)C(=O)O[C@H]1C[C@@]2(O)[C@@H](OC(=O)c3ccccc3)[C@@H]3[C@]4(OC(C)=O)CO[C@@H]4C[C@H](O)[C@@]3(C)C(=O)[C@H](OC(C)=O)C(=C1C)C2(C)C`, the Potency result in [1], in test [3], in [4], in test [8] and in [10] was “inactive” in each case. In addition, the Potency in test [11] is 1 nM (active).

On to `C=C[C@@H]1CN2CCC1C[C@@H]2[C@@H](O)c1ccnc2ccccc12` (some centres undefined), for which the Potency in test [2] is 23500 nM (active); in test [3] it was 9350 nM (active); in test [12], 5900 nM (active); in test [5], 5260 nM (active); in [10], 23500 nM (active).

Turning to `CCCN1CCO[C@@H]2c3cc(O)ccc3OC[C@@H]21`, the Potency result in test [1], in [3], in test [4], in [5], in [13] and in test [8] was “inactive” in each case.

As to `C[C@]12CC[C@H]3[C@@H](CCC4=CC(=O)CC[C@@]43C)[C@H]1CC[C@H]2O`, the Potency entry in test [1], in test [2], in [12], in test [4], in test [11] and in test [5] was “inactive” each time. In addition, the Potency entry in [7], in test [8], in [9] and in [10] was “inactive” throughout.

With `COC[C@H]1OC(=O)c2coc3c2[C@@]1(C)C1=C(C3=O)[C@@H]2CC[C@H](O)[C@@]2(C)C[C@@H]1OC(C)=O`, the Potency is 3720 nM (active) in [1]; 6.6 nM (active) in test [2]; 5260 nM (active) in test [12]; 332 nM (active) in [4]; 3720 nM (active) in test [5]; 5900 nM (active) in [13]. Also, the Potency in [9] was 1480 nM (active); in test [10] it was 1180 nM (active).

On to `C=C1C[C@H]2[C@H]3CCC(=O)[C@@]3(C)CC[C@@H]2[C@@]2(C)C=CC(=O)C=C12`, for which the Potency in test [12] was 18700 nM (active); in [5] it was 23500 nM (active); in [10], 20900 nM (active).

As for `Cc1c(C(=O)c2cccc3ccccc23)c2cccc3c2n1[C@H](CN1CCOCC1)CO3`, the Potency was 23500 nM (active) in test [1]; 14800 nM (active) in test [2]; 26400 nM (active) in [4]; 8330 nM (active) in test [5]; 5260 nM (active) in test [13]; 16600 nM (active) in test [7]. Also, the Potency in test [8] and in test [10] was 23500 nM (active) throughout.

In the case of `C#C[C@]1(O)C=C[C@@H]2[C@@H]3CCC4=CC(=O)CC[C@@H]4[C@H]3CC[C@@]21CC`, the Potency entry in [1], in [3], in test [4], in test [5] and in test [8] was “inactive” each time.

Turning to `COc1ccc2c(c1)[C@]13CCCCC1C(C2)N(C)CC3` (some centres undefined), the Potency result in test [1], in test [3], in test [12], in test [4], in test [5] and in [13] was “inactive” throughout. Besides, the Potency entry in test [8], in test [9] and in test [10] was “inactive” each time.

With `Cc1nc(-c2ccc(-c3ccc(C(=O)N4CCc5cc6c(cc54)C4(CCN(C)CC4)CO6)cc3)c(C)c2)no1`, the Potency entry in test [1], in test [3], in test [12], in test [4], in [5] and in test [13] was “inactive” each time. For the same compound, in test [8], the Potency result was “inactive”.

Consider `C[C@@]12OC(=O)[C@]1([C@@H](O)[C@@H]1C=CCCC1)NC(=O)[C@H]2CCCl`, for which the Potency in test [1] was 5.3 nM (active); in test [3] it was 18.7 nM (active); in test [12] it was 11.8 nM (active); in test [4], 10.5 nM (active); in [11], 1 nM (active); in test [5] it was 9.3 nM (active). In addition, the Potency is 7.4 nM (active) in test [13], 23.5 nM (active) in test [8], 20.9 nM (active) in [9] and 1 nM (active) in test [10].

On to `C[C@H]1CCCC=CC2C[C@H](O)C[C@@H]2[C@H](O)C=CC(=O)O1` (some centres undefined), for which the Potency result in test [1], in test [2], in [4], in [6], in test [7] and in test [8] was “inactive” each time. Also, in test [10], the Potency result was “inactive”.

As for `CC(=CCCC1=CCC(C2=CC(=O)OC2O)OC1O)CCC1=C(C)CCCC1(C)C` (centres undefined), the Potency result in [1], in test [2], in test [3], in test [4], in test [5] and in [8] was “inactive” each time. Besides, the Potency result in test [9] and in test [10] was “inactive” each time.

For the compound `C[C@]12COC(=O)C[C@@H]1CC[C@@H]1[C@H]2CC[C@@]2(C)[C@H]1CC[C@]2(C)O`, the Potency entry in test [1], in [2], in [3], in [5], in [13] and in [8] was “inactive” each time. Besides, the Potency result in [9] was “inactive”.

Consider `C[C@]12Cc3cn[nH]c3C[C@@H]1CC[C@@H]1[C@H]2CC[C@@]2(C)[C@H]1CC[C@]2(C)O`, for which the Potency result in test [11], in test [5], in test [13], in test [9] and in test [10] was “inactive” in each case.
